The list is not random: actives were taken first. Their share in the collection is about 1.6%.
3CLpro inhibitor – SARS-CoV 3CLpro protease inhibition; hit rate 0.14% among 290,000; P0C6X7; AID 1706; recombinant SARS-CoV 3CLpro, quenched FRET peptide cleavage; inhibition, % at 6 µM; in the data active means inhibition above about 12%
PfHsp40 rescue – restores yeast growth despite PfHsp40 toxicity. hit rate 0.68% among 340,000. S. cerevisiae expressing PfHsp40, growth rescue, ATP luminescence. growth rescue, % at 12.5 µM; in the data active means growth rescue above about 28%, passing the limit was not always enough;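 further: yeast W303a lacking pdr1 and pdr3 grown in galactose medium; growth measured after three days at 30 °C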
PrPC TRFRET – cell surface PrPC inhibition, primary TR-FRET screen | P04156 | TR-FRET read-out | inhibition, % at 13.8 µM | hit rate 0.43% among 370,000 | AID 720596; in the data active means inhibition above about 24%
PrP 5UTR inh – suppresses PrP 5' UTR mRNA reporter expression; inhibition, % (concentration not given with the values); cell-based PrP 5' UTR mRNA reporter, plate reader; hit rate 0.35% among 340,000; AID 488862; in the data active means inhibition above about 52%
SSB-PriA inh – K. pneumoniae PriA-SSBct interaction inhibition | hit rate 0.6% among 430,000 | AlphaScreen SSBct-PriA binding, biotinylated peptide | inhibition, % at 33 µM; in the data active means inhibition mostly above about 37%, no sharp cut-off; inactive means mostly below about 20%
Vc quorum ag – induces V. cholerae light production without autoinducers; AID 588436; activation, % at 18.7 µM; V. cholerae BH1578 lux reporter, luminescence, 6 h; hit rate 0.16% among 350,000; in the data active means activation mostly above about 9.7%, no sharp cut-off
Each line names hits and unclear results; the compound was inactive in the other large screens; ! = repeats disagree.

CCCCCCCCCCOC(=O)NC1CCS(=O)(=O)C1 (configuration not stated)	none
CN(C)CCCOC(=O)c1sc2ccccc2c1Cl	none
Cc1ccc(C)n1CC(=O)Nc1nc(-c2ccccn2)cs1	SSB-PriA inh 99.8 (no result: 3CLpro inhibitor, PfHsp40 rescue, PrPC TRFRET, PrP 5UTR inh, Vc quorum ag)
Nc1ccc2nc(-c3ccccc3)[nH]c2c1	none
CCOc1cc(/C=C/c2nc3cc(C)c(C)cc3s2)ccc1OCC(=O)N1CCOCC1	none
CC[C@@H]1N=C(c2ccccc2)c2cc(Br)ccc2NC1=O	none (no result: 3CLpro inhibitor, PfHsp40 rescue, PrPC TRFRET, PrP 5UTR inh, Vc quorum ag)
Cc1ccc(Cl)cc1NC(=O)C(=O)NCC(O)c1ccoc1 (configuration not stated)	none (no result: 3CLpro inhibitor, PfHsp40 rescue, PrPC TRFRET, PrP 5UTR inh, Vc quorum ag)
OC[C@@H]1CN(Cc2ccc(-c3ccccc3)cc2)C[C@H](n2cnc3c(NC4CC4)ncnc32)O1	none (no result: 3CLpro inhibitor, PfHsp40 rescue, PrP 5UTR inh, SSB-PriA inh)
O=C(Oc1ccc(N(C(=O)c2ccncc2)S(=O)(=O)c2cccs2)cc1)c1ccncc1	none
C=CCN1C(=O)C(CC(=O)Nc2ccc(Br)cc2)SC1=Nc1ccc(C(=O)O)cc1 (configuration not stated)	none (no result: 3CLpro inhibitor, PfHsp40 rescue, PrPC TRFRET, PrP 5UTR inh, Vc quorum ag)
COc1ccc(C(=O)NC(=S)Nc2cccc(S(=O)(=O)N3CCOCC3)c2)cc1	none
CCn1c(NN=O)nc2ccccc21	PfHsp40 rescue 140
COc1cccc(Oc2cc(NN3CCCCC3)c([N+](=O)[O-])cc2[N+](=O)[O-])c1OC	SSB-PriA inh 47.9
CCOc1ccc(-n2ccnc2SCC(=O)N2CCCc3ccccc32)cc1	none
COc1cccc(-c2nnc3ccc(OCCNC(=O)Cc4ccccc4Cl)nn23)c1	none (no result: 3CLpro inhibitor, PfHsp40 rescue, PrPC TRFRET, PrP 5UTR inh, Vc quorum ag)
CCCNC1=C(N(C(C)=O)c2cccc(F)c2)C(=O)c2ccccc2C1=O	PfHsp40 rescue 49
Cc1c(Oc2c([N+](=O)[O-])cc(C(F)(F)F)cc2[N+](=O)[O-])ccc2c1oc(=O)c1ccccc12	none (no result: 3CLpro inhibitor, PfHsp40 rescue, PrPC TRFRET, PrP 5UTR inh, Vc quorum ag)
CCN(CC)CCN1C(=O)C(=O)C(=C(O)c2ccc(S(=O)(=O)N3CCOCC3)cc2)C1c1ccc(C)cc1 (configuration not stated)	none (no result: 3CLpro inhibitor, PfHsp40 rescue, PrPC TRFRET, PrP 5UTR inh, Vc quorum ag)
Cc1ccc(O)c2ncccc12	none (no result: 3CLpro inhibitor, PfHsp40 rescue, PrPC TRFRET, PrP 5UTR inh, Vc quorum ag)
Nc1ccc(CNC(=O)c2cc3cc(Cl)ccc3nc2N)cc1	none (no result: 3CLpro inhibitor, PfHsp40 rescue, PrP 5UTR inh, SSB-PriA inh, Vc quorum ag)
O=C(Sc1cccc2cccnc12)c1ccc(F)cc1	PrPC TRFRET 28.4 (no result: PfHsp40 rescue, PrP 5UTR inh, SSB-PriA inh, Vc quorum ag)
Nc1cc(C(=O)OCC(=O)N2CCOCC2)ccc1Cl	none
O=C(NCc1nnc(SCC(=O)N2CCOCC2)o1)c1ccccc1	SSB-PriA inh 56.0 (no result: 3CLpro inhibitor, PfHsp40 rescue, PrP 5UTR inh)
CC(C)Cn1c(=O)n(C)c(=O)c2[nH]cnc21	PfHsp40 rescue 37.3 (no result: 3CLpro inhibitor)
Cc1cccc(NS(=O)(=O)c2ccc(-c3cnc(C4CC4)o3)cc2)c1C	PfHsp40 rescue 367.1, PrP 5UTR inh 79.5
CC(C)c1nc(-c2ccc(N3CCN(C(=O)Cc4cn(C)c5ccccc45)CC3)nc2)no1	SSB-PriA inh 61.0 (no result: 3CLpro inhibitor, PfHsp40 rescue, PrPC TRFRET, PrP 5UTR inh, Vc quorum ag)
Cc1cccc(NC(=S)NN=Cc2cccc([N+](=O)[O-])c2)c1	none (no result: 3CLpro inhibitor, PfHsp40 rescue, PrPC TRFRET, PrP 5UTR inh, Vc quorum ag)
COc1ccc2c(c1O)-c1c(O)c(OC)cc3c1[C@H](C2)[N+](C)(C)CC3	none (no result: 3CLpro inhibitor, PfHsp40 rescue, PrPC TRFRET, PrP 5UTR inh, Vc quorum ag)
Nc1ccc2nc(-c3ccccn3)[nH]c2c1	SSB-PriA inh 96.1
O=C(CN1C(=O)c2ccccc2C1=O)Nc1ccc2c(c1)C(=O)Nc1ccccc1O2	none (no result: 3CLpro inhibitor, PfHsp40 rescue, PrPC TRFRET, PrP 5UTR inh, Vc quorum ag)
c1cncc(-c2nnc(-c3ccsc3)o2)c1	none (no result: 3CLpro inhibitor, PfHsp40 rescue, PrPC TRFRET, PrP 5UTR inh, Vc quorum ag)
Oc1ccc(C=Nc2cccc3ncccc23)c(O)c1	SSB-PriA inh 96.2
O=C1C=CC(=O)C2C1C1(Cl)C(Cl)=C(Cl)C2(Cl)C1(Cl)Cl (configuration not stated)	PfHsp40 rescue 53.6 (no result: 3CLpro inhibitor)
Cc1ccc2ccc3cccnc3c2n1	PfHsp40 rescue inconclusive, SSB-PriA inh 50.3
COc1ccc(Nc2ccc(C(F)(F)F)cc2[N+](=O)[O-])cn1	SSB-PriA inh 45.6
O=[N+]([O-])c1cc([N+](=O)[O-])c2c(=Nc3ccccc3)n(-c3ccccc3)n(O)c2c1	SSB-PriA inh 63.0
O=[N+]([O-])c1ccc(C2CCCC/C2=N/OCc2ccccc2F)c([N+](=O)[O-])c1 (configuration not stated)	none (no result: SSB-PriA inh)
Cc1ccc(S(=O)(=O)CCc2nnc(NC(=O)c3ccccn3)s2)cc1	SSB-PriA inh 85.5 (no result: PrPC TRFRET)
COc1ccc(Cl)cc1NC(=O)C(=O)NCCc1ccc2c(c1)CCCN2C	none (no result: 3CLpro inhibitor, PfHsp40 rescue, PrPC TRFRET, PrP 5UTR inh, Vc quorum ag)
O=C(c1ccccc1)c1ccccc1C(=O)N1CCC(Oc2cccnn2)CC1	none (no result: 3CLpro inhibitor, PfHsp40 rescue, PrPC TRFRET, PrP 5UTR inh, Vc quorum ag)
COc1ccccc1C(C)Nc1ccc(S(=O)(=O)N2CCN(C)CC2)cc1[N+](=O)[O-] (configuration not stated)	SSB-PriA inh 56.6 (no result: 3CLpro inhibitor, PrP 5UTR inh)
CN1CCN(S(=O)(=O)c2cccc(C(=O)Nc3sccc3C(N)=O)c2)CC1	none (no result: 3CLpro inhibitor)
c1ccc(-c2nc3ccc(Cc4ccc5nc(-c6ccccn6)[nH]c5c4)cc3[nH]2)nc1	SSB-PriA inh 88.0 (no result: 3CLpro inhibitor, PfHsp40 rescue, PrPC TRFRET, PrP 5UTR inh, Vc quorum ag)
O=C(Cc1csc(NC(=O)NC2CCCCC2)n1)NCc1cccs1	none (no result: 3CLpro inhibitor, PfHsp40 rescue, PrPC TRFRET, PrP 5UTR inh, Vc quorum ag)
